# Test results published in PubChem BioAssay AID1159580 (chemical genetic matrix, 2015).
# “And” between values parts separate entries of the source, which are not always exact repeats. Equal entries are not always repeated. Out of some 5,500 compounds screened, about 2,000 (36%) were called active. Not shown: some 18% with an inconclusive outcome. Some of the results follow. A number with no mark means an inactive call. No stated cut-off is given here; in the data, active means normalized growth mostly below about 0.91 (no sharp cut-off); inconclusive means no clear call, values can overlap the other calls; inactive means mostly above about 0.92.
# Experiment: chemical genetic growth profiling, strain panel (AID 1159580);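 further: tested at 20 µM; growth read once vehicle control cultures reached saturation at 30 °C; 1 = growth at the plate median or of vehicle wells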
# Conditions: growth OD
smiles,measurement,setting,value
O=C(/C=C/c1ccc(O)cc1)c1ccc(O)cc1O,normalized growth,"S. cerevisiae deletion strains, locus YJR075W, strain HOC1, stronger effect = lower value",0.985 and 0.976
same,normalized growth,"S. cerevisiae deletion strains, locus YKL009W, strain mrt4, stronger effect = lower value",0.947
same,normalized growth,"S. cerevisiae deletion strains, locus YKL068W, stronger effect = lower value",0.95
same,normalized growth,"S. cerevisiae deletion strains, locus YKL085W, strain MDH1 (second series), stronger effect = lower value",0.965
same,normalized growth,"S. cerevisiae deletion strains, locus YKL085W, strain MDH1, stronger effect = lower value",0.965
same,normalized growth,"S. cerevisiae deletion strains, locus YKL160W, strain elf1, stronger effect = lower value",0.988
same,normalized growth,"S. cerevisiae deletion strains, locus YKL190W, strain CNB1, stronger effect = lower value",0.993
same,normalized growth,"S. cerevisiae deletion strains, locus YKR001C, strain vps1, stronger effect = lower value",0.887 (active)
same,normalized growth,"S. cerevisiae deletion strains, locus YKR026C, strain gcn3, stronger effect = lower value",1.01
same,normalized growth,"S. cerevisiae deletion strains, locus YKR091W, strain srl3, stronger effect = lower value",1.01
same,normalized growth,"S. cerevisiae deletion strains, locus YLL001W, strain dnm1, stronger effect = lower value",1.01
same,normalized growth,"S. cerevisiae deletion strains, locus YLL026W, stronger effect = lower value",1
same,normalized growth,"S. cerevisiae deletion strains, locus YLL041C, strain sdh2, stronger effect = lower value",1.01
same,normalized growth,"S. cerevisiae deletion strains, locus YLR027C, strain aat2, stronger effect = lower value",0.978
same,normalized growth,"S. cerevisiae deletion strains, locus YLR039C, strain RIC1, stronger effect = lower value",0.942
same,normalized growth,"S. cerevisiae deletion strains, locus YLR058C, strain SHM2, stronger effect = lower value",1.01
same,normalized growth,"S. cerevisiae deletion strains, locus YLR102C, strain apc9, stronger effect = lower value",0.953
same,normalized growth,"S. cerevisiae deletion strains, locus YLR113W, strain HOG1, stronger effect = lower value",0.927
same,normalized growth,"S. cerevisiae deletion strains, locus YLR221C, strain rsa3, stronger effect = lower value",0.987
same,normalized growth,"S. cerevisiae deletion strains, locus YLR258W, strain gsy2, stronger effect = lower value",1.01
same,normalized growth,"S. cerevisiae deletion strains, locus YLR262C, strain YPT6 (second series), stronger effect = lower value",1.02
same,normalized growth,"S. cerevisiae deletion strains, locus YLR262C, strain YPT6, stronger effect = lower value",1.02
same,normalized growth,"S. cerevisiae deletion strains, locus YLR268W, strain sec22, stronger effect = lower value",0.957
same,normalized growth,"S. cerevisiae deletion strains, locus YLR320W, strain mms22, stronger effect = lower value",1.01
same,normalized growth,"S. cerevisiae deletion strains, locus YLR330W, strain CHS5, stronger effect = lower value",0.985
same,normalized growth,"S. cerevisiae deletion strains, locus YLR342W, strain FKS1 (second series), stronger effect = lower value",0.981
same,normalized growth,"S. cerevisiae deletion strains, locus YLR342W, strain FKS1, stronger effect = lower value",1
same,normalized growth,"S. cerevisiae deletion strains, locus YLR357W, strain rsc2, stronger effect = lower value",0.997
same,normalized growth,"S. cerevisiae deletion strains, locus YLR370C, strain arc18, stronger effect = lower value",1.02
same,normalized growth,"S. cerevisiae deletion strains, locus YLR371W, strain rom2, stronger effect = lower value",0.9 (active)
same,normalized growth,"S. cerevisiae deletion strains, locus YLR384C, strain iki3, stronger effect = lower value",1.01
same,normalized growth,"S. cerevisiae deletion strains, locus YLR418C, strain cdc73, stronger effect = lower value",0.86
same,normalized growth,"S. cerevisiae deletion strains, locus YML016C, strain PPZ1, stronger effect = lower value",0.986
same,normalized growth,"S. cerevisiae deletion strains, locus YML032C, strain rad52, stronger effect = lower value",0.984
same,normalized growth,"S. cerevisiae deletion strains, locus YML120C, strain ndi1, stronger effect = lower value",0.995
same,normalized growth,"S. cerevisiae deletion strains, locus YML124C, strain tub3, stronger effect = lower value",0.964
same,normalized growth,"S. cerevisiae deletion strains, locus YMR058W, strain fet3, stronger effect = lower value",1.02
same,normalized growth,"S. cerevisiae deletion strains, locus YMR078C, strain ctf18, stronger effect = lower value",0.954
same,normalized growth,"S. cerevisiae deletion strains, locus YMR125W, strain sto1, stronger effect = lower value",0.992
same,normalized growth,"S. cerevisiae deletion strains, locus YMR129W, stronger effect = lower value",1.03
same,normalized growth,"S. cerevisiae deletion strains, locus YMR205C, strain PFK2, stronger effect = lower value",0.967
same,normalized growth,"S. cerevisiae deletion strains, locus YMR223W, strain ubp8, stronger effect = lower value",0.967
same,normalized growth,"S. cerevisiae deletion strains, locus YMR231W, strain pep5, stronger effect = lower value",1.01
same,normalized growth,"S. cerevisiae deletion strains, locus YMR263W, strain SAP30, stronger effect = lower value",0.989
same,normalized growth,"S. cerevisiae deletion strains, locus YMR307W, strain GAS1, stronger effect = lower value",1.08
same,normalized growth,"S. cerevisiae deletion strains, locus YNL067W, strain RPL9B, stronger effect = lower value",1.01
same,normalized growth,"S. cerevisiae deletion strains, locus YNL071W, strain lat1, stronger effect = lower value",0.996
same,normalized growth,"S. cerevisiae deletion strains, locus YNL128W, strain TEP1, stronger effect = lower value",0.964
same,normalized growth,"S. cerevisiae deletion strains, locus YNL153C, strain GIM3, stronger effect = lower value",1.03
same,normalized growth,"S. cerevisiae deletion strains, locus YNL175C, strain NOP13, stronger effect = lower value",0.979
same,normalized growth,"S. cerevisiae deletion strains, locus YNL183C, strain NPR1, stronger effect = lower value",0.944
same,normalized growth,"S. cerevisiae deletion strains, locus YNL197C, strain WHI3, stronger effect = lower value",0.992
same,normalized growth,"S. cerevisiae deletion strains, locus YNL209W, strain ssb2, stronger effect = lower value",1
same,normalized growth,"S. cerevisiae deletion strains, locus YNL224C, strain SQS1, stronger effect = lower value",0.976
same,normalized growth,"S. cerevisiae deletion strains, locus YNL233W, strain BNI4, stronger effect = lower value",0.975
same,normalized growth,"S. cerevisiae deletion strains, locus YNL248C, strain rpa49, stronger effect = lower value",1.04
same,normalized growth,"S. cerevisiae deletion strains, locus YNL250W, strain rad50, stronger effect = lower value",0.961
same,normalized growth,"S. cerevisiae deletion strains, locus YNL271C, strain bni1, stronger effect = lower value",0.965
same,normalized growth,"S. cerevisiae deletion strains, locus YNL298W, strain CLA4, stronger effect = lower value",0.99
same,normalized growth,"S. cerevisiae deletion strains, locus YNL307C, strain MCK1, stronger effect = lower value",0.968
same,normalized growth,"S. cerevisiae deletion strains, locus YNL322C, strain KRE1 (second series), stronger effect = lower value",1
same,normalized growth,"S. cerevisiae deletion strains, locus YNR049C, strain mso1, stronger effect = lower value",1.01
same,normalized growth,"S. cerevisiae deletion strains, locus YNR052C, strain pop2, stronger effect = lower value",1.01
same,normalized growth,"S. cerevisiae deletion strains, locus YOL012C, strain htz1",1.77
same,normalized growth,"S. cerevisiae deletion strains, locus YOL147C, strain pex11, stronger effect = lower value",0.969
same,normalized growth,"S. cerevisiae deletion strains, locus YOR001W, strain rrp6, stronger effect = lower value",1.02
same,normalized growth,"S. cerevisiae deletion strains, locus YOR061W, strain CKA2, stronger effect = lower value",0.988
same,normalized growth,"S. cerevisiae deletion strains, locus YOR069W, strain VPS5, stronger effect = lower value",0.976
same,normalized growth,"S. cerevisiae deletion strains, locus YOR070C, strain gyp1, stronger effect = lower value",1
same,normalized growth,"S. cerevisiae deletion strains, locus YOR080W, strain dia2, stronger effect = lower value",1.01
same,normalized growth,"S. cerevisiae deletion strains, locus YOR083W, strain WHI5 (second series), stronger effect = lower value",0.982
same,normalized growth,"S. cerevisiae deletion strains, locus YOR083W, strain WHI5, stronger effect = lower value",0.974
same,normalized growth,"S. cerevisiae deletion strains, locus YOR106W, strain vam3, stronger effect = lower value",0.988
same,normalized growth,"S. cerevisiae deletion strains, locus YOR136W, strain idh2, stronger effect = lower value",0.974
same,normalized growth,"S. cerevisiae deletion strains, locus YOR144C, strain elg1, stronger effect = lower value",0.99
same,normalized growth,"S. cerevisiae deletion strains, locus YOR184W, strain ser1, stronger effect = lower value",0.93
same,normalized growth,"S. cerevisiae deletion strains, locus YOR231W, strain MKK1, stronger effect = lower value",0.874
same,normalized growth,"S. cerevisiae deletion strains, locus YOR265W, strain rbl2, stronger effect = lower value",1.02
same,normalized growth,"S. cerevisiae deletion strains, locus YOR270C, strain vph1, stronger effect = lower value",1.04
same,normalized growth,"S. cerevisiae deletion strains, locus YOR290C, strain snf2, stronger effect = lower value",0.976
same,normalized growth,"S. cerevisiae deletion strains, locus YOR316C, strain cot1, stronger effect = lower value",0.962
same,normalized growth,"S. cerevisiae deletion strains, locus YPL051W, strain arl3, stronger effect = lower value",0.975
same,normalized growth,"S. cerevisiae deletion strains, locus YPL055C, strain LGE1, stronger effect = lower value",0.977
same,normalized growth,"S. cerevisiae deletion strains, locus YPL078C, strain atp4, stronger effect = lower value",0.99
same,normalized growth,"S. cerevisiae deletion strains, locus YPL106C, strain sse1, stronger effect = lower value",0.982
same,normalized growth,"S. cerevisiae deletion strains, locus YPL240C, strain hsp82, stronger effect = lower value",1.01
same,normalized growth,"S. cerevisiae deletion strains, locus YPL256C, strain CLN2, stronger effect = lower value",0.877
same,normalized growth,"S. cerevisiae deletion strains, locus YPR119W, strain clb2, stronger effect = lower value",0.949
same,normalized growth,"S. cerevisiae deletion strains, locus YPR141C, strain kar3, stronger effect = lower value",0.972
same,normalized growth,"S. cerevisiae deletion strains, locus YPR163C, strain tif3, stronger effect = lower value",0.976
same,normalized growth,"S. cerevisiae deletion strains, locus YPR167C, strain met16, stronger effect = lower value",0.966
same,normalized growth,"S. cerevisiae deletion strains, strain wtn01, stronger effect = lower value",0.94
same,normalized growth,"S. cerevisiae strains, strain wild type, stronger effect = lower value",0.991
